Reference: the supplement of paper PMC12632987

B1: usp_38_diff_out_5_164_584 (protein)
chain: EVEEAFKEMDALTEETIKKLNELLKEAKENPEKAEEYLKEATSLVNSALDKLNEITTETLEKHPEKAEEILKHYDERVTKLLTEYQKVKEEIQKIIEEAK
B2: usp_38_diff_out_5_164_585 (protein)
chain: GVEEAKKKMTELTEETIKKLEELLKKAKENPEKAEEYLKEANKLVQEALDELNRITTETLEAHPEQAEEILAHYSEQVTKLLTKYQEVMKEIKEIIKKAK
B3: usp_38_diff_out_5_164_586 (protein)
chain: TVEAAKKQMDEITEKLIKELKKLKEEAEKDPSKLDEIEKEANEKTNKAIDEMTAITTETLEANPEKADEILAHYSEQIDKMLKEYQELMDYIKKLKEEKE
B4: usp_38_diff_out_5_164_587 (protein)
chain: MVEEYLKEMEKITEEAIKKLEELLAEAKKNPEKLDEYKKEIEKLVEKALNEINELVTKALEENPEKAEEILKKYDELVTKLLTAYQKAMKELEALKKEKA
B5: usp_38_diff_out_5_164_588 (protein)
chain: GLEEYLEEIDKITEETIEKLKKLLEEAKKNPEKLEEYEKEIEKLTEEALDKINEVVTEALEKHPEKAEEILAHYDEQVTRLLTAYQEAKKELEKLKKEKE
B6: usp_38_diff_out_5_164_589 (protein)
chain: GVEKYLEEIDKLTEEAIAKIKELLAEAKKNPEKLDEVEKEIKELTDKTLDEINKITTEALEKFPEKAEEILSHYDEQVTKLLTAYQAALDELAKLKKEKA
B7: usp_38_diff_out_5_164_592 (protein)
chain: GVEKYLEELQKITDEAIKELKELLEEAKENPEKLEEYKKKATEKTNEAIDKMNEITTKALEEHPEQADTILAHYDEQVTKLLTEYNEVLKEIEELKKKKE
B8: usp_38_diff_out_5_164_593 (protein)
chain: GVEEYLEELEKITEEAIKKLKELLEEAKKDPSKLEEYKKKATELVNEAIDKMNEITTEALEKHPEKADEILEHYDRQVTRLLTEYQKVMDEIEKIKKELE
B9: usp_38_diff_out_5_164_594 (protein)
chain: GVDAALAEIDKITEEAIKKMEELLEKAKKNPEQLDEYKKKLTEITNEALDKINATTTAALEAHPEQADTILAHYDKQVTKMLTKYQEALDEIEKLKKEKE
B10: usp_38_diff_out_5_164_596 (protein)
chain: SVEEALKELTELTDKTIAEIDKLVAEAKKNPEKLDEYEKQLTETTNEAIDKMNEITTKALEANPEKADEILSHYDEQMTRLLTRYAEAKAEIEALKKALE
B11: usp_38_diff_out_5_164_599 (protein)
chain: SLEEYLRRMEEIREKLIKELKELLEEAKKNPEKLEEIKKEVEKKTEEALNEMNEITTAALEAYPERAEEILRHYSEQVEKMLTEYQEVMEELEKLEKEKK
B12: usp_38_diff_out_5_164_600 (protein)
chain: SVEESLAEIDKITAELKEELKALLAEAKENPEKLKEYKKKMTEKMNEAIDKMNEITTKTLEAYPEQADTILAHYDRRMTEMLTAYNEAMKELEALEKELA
B13: usp_38_diff_out_5_164_602 (protein)
chain: SLEEYLKEMDELTKELIEELKKLVEEAKKNPEKLEEYKKKINEKTNEAIDKMNEITTKALEEFPEKAEEILKHYSEQIDKMLEAKNAAMKELDALKKAQA
B14: usp_38_diff_out_5_164_603 (protein)
chain: AVEAALAEMDAIAAELKKELEKLLEEAKKNPEKLEEYKKKLTEATNAALDRLNATTTAALEAAPERADEILAHYDRVVTEMLTKYQEAKEELEKLKKEAA
B15: usp_38_diff_out_5_164_604 (protein)
chain: AVEEALAKMKAITEELKKKFDELLAEAKKNPEKLDEYKKEVTEALNKAIDEMNEVTTAALEAAPEQADTILAAYDENVTEMLTHYQAVMDELKALEKEAA
B16: usp_38_diff_out_5_164_605 (protein)
chain: GVEEALERLERIREELKKELDELLEEAKKNPEKLEEYKKKVTEKVNEAIDEMNEVTTAALEAHPERADEILAHYDEVVTEMLEHYNKVMEELEKLKKEYE
B17: usp_38_diff_out_5_164_606 (protein)
chain: MVEEALKRMEEIAKELEAKLKALLAEAKKNPAKLAEYEKQITDATNEALDELNEITTKALEANPEKADEILEHYDRVVTRMLTAYNAAKAELAALKKEAA
B18: usp_38_diff_out_5_164_607 (protein)
chain: GVEEALKELEKTAEELKKKLKELLEEAKKNPEKLDEYKKKITEAVNEAIDKINEITTKALEAHPEQADEILRHYDEVVTEMLTEYNAALEELEKLKKEAA
B19: usp_38_diff_out_5_164_608 (protein)
chain: GVEEALEELRKIREELEKKLKELLEKAKENPEKLEEYKKEITKAMDEAIDKMNEITTRALEAHPERAEEILREYDEEVTKMLKEYNEVMEKLKKLEEEYK
B20: usp_38_diff_out_5_164_609 (protein)
chain: MVEEKLKEMEEIRDETIEKLDELLEEAKKNPEKLEEIKKEINELTEEAIDKMNELTTEALEADPERAEEILKHYDELMTELLTHKKEVLEEIEKLKKEKE
B21: usp_38_diff_out_5_164_610 (protein)
chain: GVEELLKEMEEIKKETLEKLDKLLEEAKKNPEKLDEYKKEINELTNEAIDKMNELTTEALELDPERAEEILRHYDEIMTELLTHKQKVLDEIEKLKKEKE
B22: usp_38_diff_out_5_164_611 (protein)
chain: EVERIREEFEARADATLAALRALLAQARADPATARAALAQAEALVDDLADFYVEAVEEVNEADPSKVEEFLREASRRLEELSALVAELRALARAQAEAEA
B23: usp_38_diff_out_5_164_612 (protein)
chain: AVEAIRAEFEAAADAALAELKALLAEAKADPSKVEEKLKEAEAVLDELLDLLVEATERVAEEDPSQVEAFLREADARLEELLGIIAEIRELARKVREAKA
B24: usp_38_diff_out_5_80_613 (protein)
chain: SLLEEARRLAEEALKAEDLETFEELLKQLVETVRRAAEEALERGTLDETVRELSGILLELDKEVRKSSNKEKKKLAKEYLNQAVDVLAAAELRALEREAA
B25: usp_38_diff_out_5_91_614 (protein)
chain: EERRKKLIEKAEEAAKKLEEAAKRLEAGEDYTKDIEEAIELYREIAAALADGDARERRLSLTAAGMALALEKLGEYPKDLQIAMLKAHADVAKEMAEQLK
B26: usp_38_diff_out_5_91_615 (protein)
chain: EERRKELIKKAKEAAKKLKEAAELLEKGEDYTKEIEEAIKLYKELAEALAGGNARERRLSLTAAGAAIALEKLDEYPKELQIAMLKAHAEVTKQMAEELE
B27: usp_38_diff_out_5_91_616 (protein)
chain: EEERKKIIEKAEELARLLKEAAELLEKGEDYTENIKRAIKLAEELAKALAGGDARERRLSLTFAGLAEALKEIENYPKELQIAMLKAHADVAEEAAELLK
B28: usp_38_diff_out_5_91_617 (protein)
chain: EEERRRLIELAEEAAELLKKAAELLEKGEDYTEAVKKAIELLKELAKLLAGGDSRERRLSLTAAGMAEALEELDKYPKELQIAMLKAMADVAKEMAEQLR
B29: usp_38_diff_out_5_91_618 (protein)
chain: AEARAEQIRLAEEAARLLEEAARRLEAGEDYTADVERAIALFRELAAALAGGDARQRRLSLTAAGLALALEELPRYSRELQIAMLRAHADVARAMAEELR
B30: usp_38_diff_out_5_91_621 (protein)
chain: EERRKELIKLAEEAAKLLEKAAELLEKGEDYTEAIKKAIELYKKLAEELKGGGPRERRLSLTAAGAAIALEELPKYSKELQIAMLKELADVTKELAEELK
B31: usp_38_diff_out_5_91_622 (protein)
chain: EETRKEAVKLAKEAAEALKKAAELLEKGEDYTEELKKAYEALTKLAELLAKGDAREQRLALTAAGIAEALKELPRYPKELQIAMLKELADVAKELAEQLE
B32: usp_38_diff_out_5_91_623 (protein)
chain: AERREEAVRLAKEAAEYLKKAAELLEAGEDYTEEIKRAREALTRAAELLAKGNAREQRLALTAAGMAEALDELPRYSKELQIAMLKELADVAKELAEQLA

Biological target: T1, USP38, Q8NB14
T1 chain: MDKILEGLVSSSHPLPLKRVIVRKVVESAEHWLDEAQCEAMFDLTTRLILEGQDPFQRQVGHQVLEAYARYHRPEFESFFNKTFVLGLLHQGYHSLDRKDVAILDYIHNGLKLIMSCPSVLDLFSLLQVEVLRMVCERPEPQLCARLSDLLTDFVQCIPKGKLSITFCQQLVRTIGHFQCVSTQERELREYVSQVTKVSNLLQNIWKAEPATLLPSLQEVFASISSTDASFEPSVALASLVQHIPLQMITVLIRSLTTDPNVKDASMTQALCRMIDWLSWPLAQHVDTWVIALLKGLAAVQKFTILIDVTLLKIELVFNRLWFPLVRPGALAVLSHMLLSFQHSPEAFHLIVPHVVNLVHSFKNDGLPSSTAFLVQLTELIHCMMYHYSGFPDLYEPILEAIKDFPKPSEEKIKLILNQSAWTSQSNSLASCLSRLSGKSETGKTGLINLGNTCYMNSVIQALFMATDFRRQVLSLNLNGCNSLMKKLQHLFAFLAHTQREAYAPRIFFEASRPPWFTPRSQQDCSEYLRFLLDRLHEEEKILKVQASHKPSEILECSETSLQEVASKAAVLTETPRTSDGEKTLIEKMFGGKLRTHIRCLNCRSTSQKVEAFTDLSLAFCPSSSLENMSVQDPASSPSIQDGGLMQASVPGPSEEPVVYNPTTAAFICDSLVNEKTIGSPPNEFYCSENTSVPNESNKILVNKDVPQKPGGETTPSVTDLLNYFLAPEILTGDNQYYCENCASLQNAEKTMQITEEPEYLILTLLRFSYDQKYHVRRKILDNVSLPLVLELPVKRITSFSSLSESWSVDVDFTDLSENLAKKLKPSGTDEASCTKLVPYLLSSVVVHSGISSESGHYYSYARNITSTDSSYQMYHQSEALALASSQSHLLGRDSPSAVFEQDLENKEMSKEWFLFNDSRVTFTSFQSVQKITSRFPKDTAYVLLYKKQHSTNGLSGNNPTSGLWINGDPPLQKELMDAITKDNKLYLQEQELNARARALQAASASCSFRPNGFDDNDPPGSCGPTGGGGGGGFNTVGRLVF
Assay: median log2 fold change of GCK-ALFA target abundance (FLAG IP / Myc IP barcode read proportion) (log2 ratio); each designed protein is fused to an ALFA-tag nanobody in HEK293 cells to bring the named protein to FLAG-tagged glucokinase (GCK); Myc marks an untargeted standard; higher = target protein stabilised (more abundant)
Settings: target protein: 3xFLAG-MCP-GCK-ALFA reporter; HEK293 landing pad (RPLP)
Outline: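 Binders fused to an ALFA nanobody were recombined as a library into HEK293 landing-pad cells, which were induced with 2 μg mL^−1 doxycycline and then transfected to express a FLAG-tagged target and a Myc-tagged standard. After 48 h, circular RNA barcodes recovered by anti-FLAG and anti-Myc immunoprecipitation of lysates were reverse transcribed, amplified and sequenced. Each binder's target abundance is the median log2 ratio of FLAG to Myc barcode read proportions, from barcodes present at ≥10^−7 in both replicates, binders carrying ≥3 barcodes per replicate, a 10^−6 pseudocount and pooled replicates.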

Row | Binder | median log2 fold change
1 | B1 | -0.0565
2 | B2 | 0.00563
3 | B3 | -0.179
4 | B4 | -0.281
5 | B5 | 0.25
6 | B6 | -0.351
7 | B7 | 0.0989
8 | B8 | -0.211
9 | B9 | -0.474
10 | B10 | -0.12
11 | B11 | -0.404
12 | B12 | -0.0274
13 | B13 | 0.277
14 | B14 | -0.21
15 | B15 | -0.333
16 | B16 | -0.0369

Row | Binder | median log2 fold change
17 | B17 | -0.164
18 | B18 | -0.164
19 | B19 | 0.0441
20 | B20 | 0.206
21 | B21 | -0.17
22 | B22 | -0.198
23 | B23 | -0.239
24 | B24 | -0.169
25 | B25 | 0.105
26 | B26 | 0.0701
27 | B27 | 0.153
28 | B28 | 0.486
29 | B29 | 0.0905
30 | B30 | 0.214
31 | B31 | 0.0965
32 | B32 | 0.1
